# Experiments:
# Assay in all cases: universal protein binding microarray (PBM); transcription factors of Arabidopsis thaliana; high values mean tight binding
# [1] = target: GST-NTL6(1-168) (Arabidopsis thaliana, UniProt Q9SCK6 1-168); conditions: protein: recombinant; tags: GST; chain copies: 2; dsDNA, one strand shown
# Procedure, shortened: (§1)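 For zinc-finger proteins, zinc acetate was added while GST-tagged NAC-domain, full-length or DNA-binding-domain proteins were induced in cells. Purification used glutathione–Sepharose 4B, and quantification used A280 or anti-GST western blot. Custom all-10-mer Agilent 4 × 180K arrays, made double-stranded by primer extension, each received a protein at 200 to 500 nM final in duplicate. Scoring covered gapped and ungapped 8-mers, with binding given as the normalised enrichment score (E-score).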
# [2] = target: T1, GST-ATAF1 NAC domain (Arabidopsis thaliana, UniProt Q39013 7-158); conditions: protein: recombinant; tags: GST; chain copies: 2; dsDNA, one strand shown
# T1 sequence: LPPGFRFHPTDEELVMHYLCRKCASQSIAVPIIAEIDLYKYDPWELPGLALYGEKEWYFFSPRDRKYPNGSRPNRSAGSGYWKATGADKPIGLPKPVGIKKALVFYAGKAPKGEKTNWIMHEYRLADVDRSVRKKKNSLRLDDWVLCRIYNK
# Procedure, shortened: as §1
# [3] = target: T2, GST-NST2(1-184) (Arabidopsis thaliana, UniProt Q9M274 1-184); conditions: protein: recombinant; tags: GST; chain copies: 2; dsDNA, one strand shown
# T2 sequence: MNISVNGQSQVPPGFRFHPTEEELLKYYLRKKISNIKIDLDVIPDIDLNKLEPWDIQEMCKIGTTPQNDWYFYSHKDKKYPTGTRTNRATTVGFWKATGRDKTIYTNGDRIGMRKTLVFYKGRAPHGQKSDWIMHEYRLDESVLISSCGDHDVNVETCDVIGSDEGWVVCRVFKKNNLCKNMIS
# Procedure, shortened: as §1
# [4] = target: T3, GST-NTL8 NAC domain (Arabidopsis thaliana, UniProt Q9XIN7 14-156); conditions: protein: recombinant; tags: GST; chain copies: 2; dsDNA, one strand shown
# T3 sequence: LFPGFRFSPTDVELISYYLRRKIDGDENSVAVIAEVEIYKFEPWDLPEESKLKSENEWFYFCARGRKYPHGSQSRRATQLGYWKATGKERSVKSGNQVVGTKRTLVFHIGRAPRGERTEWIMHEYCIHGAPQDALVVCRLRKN
# Procedure, shortened: as §1
# [5] = target: T4, GST-VND7 NAC domain (Arabidopsis thaliana, UniProt Q9C8W9 9-158); conditions: protein: recombinant; tags: GST; chain copies: 2; dsDNA, one strand shown
# T4 sequence: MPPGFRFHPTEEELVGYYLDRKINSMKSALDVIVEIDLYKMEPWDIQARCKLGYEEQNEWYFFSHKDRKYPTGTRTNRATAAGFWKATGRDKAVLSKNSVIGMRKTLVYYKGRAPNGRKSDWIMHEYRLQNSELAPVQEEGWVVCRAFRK
# Procedure, shortened: as §1
# [6] = target: GST-WRKY1(266-371) (Arabidopsis thaliana, UniProt Q9SI37 266-371); conditions: protein: recombinant; tags: GST; dsDNA, one strand shown
# GST-WRKY1(266-371), sequence (Q9SI37 266-371): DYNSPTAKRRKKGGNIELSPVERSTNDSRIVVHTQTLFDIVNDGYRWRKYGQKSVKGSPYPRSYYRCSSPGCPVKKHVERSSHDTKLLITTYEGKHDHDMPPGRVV
# Procedure, shortened: as §1
# [7] = target: T5, GST-ANAC092(1-176) (Arabidopsis thaliana, UniProt Q9FKA0 1-176); conditions: protein: recombinant; tags: GST; chain copies: 2; dsDNA, one strand shown
# T5 sequence: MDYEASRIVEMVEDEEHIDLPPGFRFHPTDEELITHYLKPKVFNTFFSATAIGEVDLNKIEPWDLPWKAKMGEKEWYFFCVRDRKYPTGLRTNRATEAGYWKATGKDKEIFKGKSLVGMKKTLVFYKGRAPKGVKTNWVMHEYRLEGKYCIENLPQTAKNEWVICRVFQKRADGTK
# Procedure, shortened: as §1
# [8] = target: T6, GST-ANAC019 NAC domain (Arabidopsis thaliana, UniProt Q9C932 14-162); conditions: protein: recombinant; tags: GST; chain copies: 2; dsDNA, one strand shown
# T6 sequence: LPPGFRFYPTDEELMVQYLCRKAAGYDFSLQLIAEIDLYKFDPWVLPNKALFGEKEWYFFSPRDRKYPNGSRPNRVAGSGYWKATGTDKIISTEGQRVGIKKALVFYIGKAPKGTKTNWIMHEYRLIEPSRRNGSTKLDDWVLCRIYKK
# Procedure, shortened: as §1
# [9] = target: T7, GST-ANAC092(1-285) full length (Arabidopsis thaliana, UniProt Q9FKA0 1-285); conditions: protein: recombinant; tags: GST; chain copies: 2; dsDNA, one strand shown
# T7 sequence: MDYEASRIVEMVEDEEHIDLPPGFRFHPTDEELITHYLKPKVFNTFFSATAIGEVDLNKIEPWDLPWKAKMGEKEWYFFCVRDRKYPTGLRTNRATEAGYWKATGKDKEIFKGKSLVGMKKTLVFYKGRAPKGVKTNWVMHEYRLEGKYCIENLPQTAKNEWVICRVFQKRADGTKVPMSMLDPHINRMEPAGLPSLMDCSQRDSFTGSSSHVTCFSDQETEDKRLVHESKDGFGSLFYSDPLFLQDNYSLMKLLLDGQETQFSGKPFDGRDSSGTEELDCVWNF
# Procedure, shortened: as §1
# [10] = target: T8, GST-VND3 NAC domain (Arabidopsis thaliana, UniProt Q9FH59 12-162); conditions: protein: recombinant; tags: GST; chain copies: 2; dsDNA, one strand shown
# T8 sequence: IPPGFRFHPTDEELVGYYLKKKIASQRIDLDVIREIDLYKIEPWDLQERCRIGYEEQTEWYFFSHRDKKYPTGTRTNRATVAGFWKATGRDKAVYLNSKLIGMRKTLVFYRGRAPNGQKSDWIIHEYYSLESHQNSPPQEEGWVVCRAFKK
# Procedure, shortened: as §1
# [11] = target: T9, GST-ANAC055(1-171) (Arabidopsis thaliana, UniProt Q9LDY8 1-171); conditions: protein: recombinant; tags: GST; chain copies: 2; dsDNA, one strand shown
# T9 sequence: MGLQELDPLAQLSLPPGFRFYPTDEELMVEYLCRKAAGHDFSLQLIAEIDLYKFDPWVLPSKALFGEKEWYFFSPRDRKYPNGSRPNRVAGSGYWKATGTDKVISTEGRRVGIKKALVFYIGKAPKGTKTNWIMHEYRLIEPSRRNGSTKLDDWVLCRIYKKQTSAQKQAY
# Procedure, shortened: as §1
# [12] = target: T10, GST-NAP(1-166) (Arabidopsis thaliana, UniProt O49255 1-166); conditions: protein: recombinant; tags: GST; chain copies: 2; dsDNA, one strand shown
# T10 sequence: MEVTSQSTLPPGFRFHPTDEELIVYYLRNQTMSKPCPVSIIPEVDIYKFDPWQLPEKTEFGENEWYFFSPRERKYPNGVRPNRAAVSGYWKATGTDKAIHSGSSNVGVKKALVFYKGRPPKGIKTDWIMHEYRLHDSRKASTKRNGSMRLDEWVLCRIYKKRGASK
# Procedure, shortened: as §1
# GST-NTL6(1-168), sequence (Q9SCK6 1-168): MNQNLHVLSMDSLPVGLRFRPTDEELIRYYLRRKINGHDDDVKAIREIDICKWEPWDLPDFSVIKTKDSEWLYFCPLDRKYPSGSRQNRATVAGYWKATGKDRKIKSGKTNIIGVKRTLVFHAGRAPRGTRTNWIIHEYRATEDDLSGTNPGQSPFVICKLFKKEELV
sequence,measurement,setting,value
ATTGACTG,binding signal,[1],0.071 E-score
same,binding signal,[2],0.0846 E-score
same,binding signal,[3],0.0623 E-score
same,binding signal,[4],0.0613 E-score
same,binding signal,[5],0.05 E-score
same,binding signal,[6],0.465 E-score
TGACCTCA,binding signal,[6],0.41 E-score
AGGGAAAT,binding signal,[7],0.137 E-score
same,binding signal,[1],0.0669 E-score
same,binding signal,[8],0.0765 E-score
same,binding signal,[2],0.112 E-score
same,binding signal,[9],0.106 E-score
same,binding signal,[3],0.0566 E-score
same,binding signal,[4],0.406 E-score
same,binding signal,[10],0.0592 E-score
ATTTTGAC,binding signal,[2],0.15 E-score
same,binding signal,[9],0.0617 E-score
same,binding signal,[3],0.0826 E-score
same,binding signal,[10],0.101 E-score
same,binding signal,[6],0.461 E-score
AGGGTAAT,binding signal,[7],0.113 E-score
same,binding signal,[1],0.143 E-score
same,binding signal,[8],0.116 E-score
same,binding signal,[11],0.17 E-score
same,binding signal,[2],0.114 E-score
same,binding signal,[9],0.108 E-score
same,binding signal,[3],0.0716 E-score
same,binding signal,[4],0.441 E-score
same,binding signal,[10],0.121 E-score
AAAAAGTC,binding signal,[8],0.0791 E-score
same,binding signal,[11],0.209 E-score
same,binding signal,[2],0.184 E-score
same,binding signal,[3],0.122 E-score
same,binding signal,[4],0.0525 E-score
same,binding signal,[10],0.0942 E-score
same,binding signal,[6],0.426 E-score
ATGAGTCA,binding signal,[6],0.427 E-score
AGTCTGAC,binding signal,[8],0.0699 E-score
same,binding signal,[11],0.0555 E-score
same,binding signal,[12],0.0965 E-score
same,binding signal,[5],0.0919 E-score
same,binding signal,[6],0.422 E-score
AGTCAAAG,binding signal,[4],0.0881 E-score
same,binding signal,[5],0.0935 E-score
same,binding signal,[6],0.486 E-score
AGAAAGTC,binding signal,[8],0.0754 E-score
same,binding signal,[11],0.0896 E-score
same,binding signal,[2],0.103 E-score
same,binding signal,[4],0.0673 E-score
same,binding signal,[10],0.0756 E-score
same,binding signal,[6],0.407 E-score
AGCTTGAC,binding signal,[7],0.0728 E-score
same,binding signal,[8],0.0936 E-score
same,binding signal,[9],0.065 E-score
same,binding signal,[12],0.0572 E-score
same,binding signal,[5],0.099 E-score
same,binding signal,[6],0.447 E-score
TTAGTCAA,binding signal,[8],0.12 E-score
same,binding signal,[2],0.107 E-score
same,binding signal,[9],0.0778 E-score
same,binding signal,[10],0.11 E-score
same,binding signal,[6],0.481 E-score
AGTCAAAT,binding signal,[2],0.213 E-score
same,binding signal,[12],0.113 E-score
same,binding signal,[5],0.152 E-score
same,binding signal,[6],0.476 E-score
GTCAATAA,binding signal,[1],0.109 E-score
same,binding signal,[11],0.134 E-score
same,binding signal,[2],0.135 E-score
same,binding signal,[12],0.122 E-score
same,binding signal,[3],0.118 E-score
same,binding signal,[5],0.112 E-score
same,binding signal,[6],0.457 E-score
AGGTCAGC,binding signal,[5],0.078 E-score
same,binding signal,[6],0.451 E-score
CAGGGTCA,binding signal,[6],0.403 E-score
ACTTGACC,binding signal,[7],0.0892 E-score
same,binding signal,[8],0.05 E-score
same,binding signal,[9],0.0507 E-score
same,binding signal,[3],0.11 E-score
same,binding signal,[4],0.0948 E-score
same,binding signal,[6],0.47 E-score
AAGTCAGC,binding signal,[1],0.14 E-score
same,binding signal,[6],0.459 E-score
CGTCAACC,binding signal,[7],0.0573 E-score
same,binding signal,[9],0.0571 E-score
same,binding signal,[6],0.435 E-score
AGTCAAGA,binding signal,[1],0.0587 E-score
same,binding signal,[6],0.471 E-score
TGACCTAA,binding signal,[1],0.0566 E-score
same,binding signal,[6],0.419 E-score
CTGACCAG,binding signal,[6],0.444 E-score
GGTTTGAC,binding signal,[1],0.131 E-score
same,binding signal,[8],0.0692 E-score
same,binding signal,[11],0.162 E-score
same,binding signal,[2],0.171 E-score
same,binding signal,[9],0.116 E-score
same,binding signal,[12],0.0603 E-score
same,binding signal,[3],0.177 E-score
same,binding signal,[6],0.483 E-score
AGGTCAGA,binding signal,[1],0.0962 E-score
same,binding signal,[6],0.449 E-score

# — PMC4081100, “A DNA-binding-site landscape and regulatory network analysis for NAC transcription factors in Arabidopsis thaliana”
